Results: PubChem BioAssay
Activity calls are given as the source filed them.

How the values were obtained:
[1] = E. coli DRC41 culture turbidity changes, primary screen, E. coli filamentation inducer project, strain DRC41, OD650, 48 h (AID 1152);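 also: E. coli MC1000 strain DRC41 lacking acrAB efflux pump and sulA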; conditions: E. coli DRC41 (acrAB sulA), higher = more signal, called active from +8 up or from −8 down
[2] = small-molecule binders of probe aLefty1, primary screen, biochemical, small-molecule microarray, 635/667 nm fluorescence (AID 1153); conditions: higher = more signal;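 also: score merges spot fluorescence with signal-to-noise ratio from the scanned slide images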
[3] = PSAC antagonists in infected red cells, primary screen, cell-based, P. falciparum Indochina, OD700, 1 h (AID 1154); conditions: P. falciparum Indochina infected RBC osmotic lysis, higher = more signal, called active from +8 up or from −8 down
[4] = PSAC antagonists in infected red cells, primary screen, cell-based, P. falciparum Indochina, OD700, 2 h (AID 1155);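 also: lysis reports solute entry through the parasite surface anion channel PSAC; channel blockers reduce lysis of infected cells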; conditions: P. falciparum Indochina infected erythrocytes, osmotic lysis OD700; higher = more signal, called active from +8 up or from −8 down
[5] = osmotic lysis modulators in infected erythrocytes, primary screen, PSAC antagonist project, cell-based, P. falciparum Indochina, OD700, 3 h (AID 1156); conditions: higher = more signal, called active from +8 up or from −8 down
[6] = PSAC antagonists in infected red cells, primary screen, cell-based, P. falciparum Indochina, OD700, 18 h (AID 1157); conditions: P. falciparum Indochina infected erythrocytes, osmotic lysis OD700, 18 h; higher = more signal, called active from +8 up or from −8 down
[7] = modulators of S6 phosphorylation in cells, primary screen, cell-based, A549, cytoblot, luminescence, serum-stimulated (AID 1158); conditions: A549 phospho-S6 cytoblot, 5 h, higher = more signal;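 also: serum-stimulated A549 lung adenocarcinoma cells; signal is phosphorylated S6 detected by cytoblot immunostaining with HRP secondary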
[8] = target: NADPH oxidase 2 (Homo sapiens) (UniProt P04839); experiment: NOX2-dependent H2O2 signal modulators, primary screen, NOX inhibitor project, cell-based, HEK293-NOX2, PMA-stimulated, Amplex Red fluorescence (AID 1159); conditions: 45 min, higher = more signal, called active from +8 up or from −8 down; also: test concentration not given here
Chain of NADPH oxidase 2 (Homo sapiens) (P04839 whole entry, looked up): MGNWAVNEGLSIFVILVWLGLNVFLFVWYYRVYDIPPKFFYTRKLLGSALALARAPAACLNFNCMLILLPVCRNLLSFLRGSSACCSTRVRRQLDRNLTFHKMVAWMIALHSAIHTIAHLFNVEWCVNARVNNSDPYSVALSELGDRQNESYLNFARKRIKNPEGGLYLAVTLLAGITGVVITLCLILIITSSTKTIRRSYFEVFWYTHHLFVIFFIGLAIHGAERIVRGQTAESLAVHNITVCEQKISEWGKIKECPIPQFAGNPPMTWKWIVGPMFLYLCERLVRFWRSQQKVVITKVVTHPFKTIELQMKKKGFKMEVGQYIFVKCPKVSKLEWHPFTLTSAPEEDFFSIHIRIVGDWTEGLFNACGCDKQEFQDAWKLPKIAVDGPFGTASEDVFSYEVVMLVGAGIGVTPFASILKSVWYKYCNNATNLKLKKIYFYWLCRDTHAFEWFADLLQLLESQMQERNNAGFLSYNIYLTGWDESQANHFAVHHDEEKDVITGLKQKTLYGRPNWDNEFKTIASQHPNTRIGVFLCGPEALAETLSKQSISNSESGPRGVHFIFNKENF

[9] = target: NADPH oxidase 4 (Homo sapiens) (UniProt Q9NPH5); experiment: NOX4-dependent H2O2 signal modulators, primary screen, NOX inhibitor project, cell-based, HEK293-NOX4, tetracycline-induced, Amplex Red fluorescence (AID 1160); conditions: 45 min, higher = more signal, called active from +8 up or from −8 down
Chain of NADPH oxidase 4 (Homo sapiens) (Q9NPH5 whole entry, looked up): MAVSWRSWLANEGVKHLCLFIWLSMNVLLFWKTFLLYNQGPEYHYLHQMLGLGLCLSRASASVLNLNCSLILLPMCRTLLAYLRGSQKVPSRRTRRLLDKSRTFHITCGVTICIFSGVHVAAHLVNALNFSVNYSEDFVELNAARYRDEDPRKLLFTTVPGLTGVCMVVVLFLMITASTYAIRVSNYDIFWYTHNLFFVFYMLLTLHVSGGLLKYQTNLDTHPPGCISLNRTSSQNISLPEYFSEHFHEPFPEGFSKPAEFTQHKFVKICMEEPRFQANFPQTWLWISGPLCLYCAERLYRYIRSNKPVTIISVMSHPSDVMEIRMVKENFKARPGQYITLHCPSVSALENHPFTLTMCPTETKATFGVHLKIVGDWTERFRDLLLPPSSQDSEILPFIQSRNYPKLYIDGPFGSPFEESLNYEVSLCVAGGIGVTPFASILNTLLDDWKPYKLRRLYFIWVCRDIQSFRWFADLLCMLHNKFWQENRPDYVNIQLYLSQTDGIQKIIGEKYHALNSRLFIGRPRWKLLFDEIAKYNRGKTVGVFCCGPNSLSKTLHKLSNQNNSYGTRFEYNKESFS

[10] = target: NADPH oxidase 5 (Homo sapiens) (UniProt Q96PH1); experiment: NOX5-dependent H2O2 signal modulators, primary screen, NOX inhibitor project, cell-based, HEK293-NOX5, Amplex Red fluorescence (AID 1161); conditions: HEK293-NOX5, ionomycin, 45 min, higher = more signal
Chain of NADPH oxidase 5 (Homo sapiens) (Q96PH1 whole entry, looked up): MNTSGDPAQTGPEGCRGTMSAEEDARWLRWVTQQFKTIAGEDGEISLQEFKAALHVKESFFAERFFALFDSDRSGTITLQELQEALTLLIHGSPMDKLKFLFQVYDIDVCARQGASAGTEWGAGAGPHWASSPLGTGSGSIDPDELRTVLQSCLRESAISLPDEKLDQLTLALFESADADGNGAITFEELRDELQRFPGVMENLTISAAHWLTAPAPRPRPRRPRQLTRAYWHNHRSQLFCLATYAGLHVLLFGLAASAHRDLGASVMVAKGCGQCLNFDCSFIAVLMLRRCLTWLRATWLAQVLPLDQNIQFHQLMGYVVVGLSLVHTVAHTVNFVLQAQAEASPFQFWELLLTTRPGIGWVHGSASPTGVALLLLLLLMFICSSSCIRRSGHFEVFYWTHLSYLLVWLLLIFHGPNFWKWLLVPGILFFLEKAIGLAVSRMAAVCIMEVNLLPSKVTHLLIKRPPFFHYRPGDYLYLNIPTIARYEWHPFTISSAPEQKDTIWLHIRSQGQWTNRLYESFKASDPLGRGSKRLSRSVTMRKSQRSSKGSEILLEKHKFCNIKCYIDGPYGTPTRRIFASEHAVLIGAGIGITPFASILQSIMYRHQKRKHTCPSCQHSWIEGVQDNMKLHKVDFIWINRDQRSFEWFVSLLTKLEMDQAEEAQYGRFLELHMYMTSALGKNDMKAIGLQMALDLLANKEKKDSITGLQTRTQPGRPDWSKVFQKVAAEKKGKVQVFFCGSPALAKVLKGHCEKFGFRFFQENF

Row | SMILES | z-score [1] | composite z-score [2] | z-score [3] | z-score [4] | z-score [5] | z-score [6] | z-score [7] | z-score [8] | z-score [9] | z-score [10]
1 | COCC(=C=CC[C@@H](O)c1ccc(CO)o1)CCO | 2.61 (inactive) | -0.205 | 1.6 (inactive) | -0.908 (inactive) | -0.949 (inactive) | -1.11 (inactive) | 3.11 | -1.84 (inactive) | -0.922 (inactive) | -1.06
2 | CC(C)C(=C=CC[C@H](O)c1ccccc1OCCO)C[C@H](O)c1ccccn1 | 0.843 (inactive) | 0.129 | 4.75 (inactive) | 0.673 (inactive) | 2.42 (inactive) | 0.454 (inactive) | 1.16 | -0.222 (inactive) | -0.323 (inactive) | -1.28
3 | C=CCN1C(=O)[C@]2(O[C@H](CCO)[C@@H]([Si](C)(C)c3ccc(OC)cc3)[C@@H]2C)c2cc(NC(=O)[C@H](C)O)ccc21 | -0.589 (inactive) | 0.174 | 9.01 (active) | 2.65 (inactive) | -0.212 (inactive) | 1.43 (inactive) | 1.23 | 0.911 (inactive) | 1.26 (inactive) | 0.375
4 | N#Cc1ccc(NN2C(C(O)c3cccs3)C=CC3C(=O)N(c4ccccc4)C(=O)C32)cc1 (stereo not given) | -0.127 (inactive) | 0.0262 | 5.65 (inactive) | -0.131 (inactive) | 0.832 (inactive) | -0.741 (inactive) | 0.578 | -2.12 (inactive) | -5.34 (inactive) | -3.05
5 | [N-]=[N+]=NCc1ccccc1C[C@]1(C(=O)O)N=C(c2ccc(OCCCO)cc2)O[C@H]1c1ccccc1 | -0.0931 (inactive) | 0.0299 | 9.62 (active) | 0.754 (inactive) | -0.468 (inactive) | -0.0988 (inactive) | -0.381 | 0.453 (inactive) | 1.4 (inactive) | 1.68
6 | C=CC(=C)C1=CCO[C@@H]1[C@H]1CCCN1S(=O)(=O)c1ccccc1[N+](=O)[O-] | 0.279 (inactive) | -0.148 | 2.97 (inactive) | 0.577 (inactive) | 0.544 (inactive) | 0.281 (inactive) | -0.031 | 0.516 (inactive) | 1.06 (inactive) | 0.77
7 | C=C(C(=O)CC[C@H](OC(C)=O)c1ccc(OCCO)cc1)C(C)C | 2.32 (inactive) | 0.0004 | 1.73 (inactive) | -0.266 (inactive) | -1.84 (inactive) | -0.944 (inactive) | 0.823 | -3.44 (inactive) | -1.75 (inactive) | -3.36
8 | CCCN1C(=O)[C@]2(COC(c3ccc(OCCCO)cc3)=N2)Cc2ccccc21 | -0.516 (inactive) | 0.0927 | 16.9 (active) | 2.23 (inactive) | 2.31 (inactive) | 0.741 (inactive) | -0.0824 | -0.248 (inactive) | -0.0403 (inactive) | -1.42
9 | CCCCCCCCCCC(O)C1C=CC2C(=O)N(Cc3ccccc3)C(=O)C2N1n1cnnc1 (stereo not given) | -1.55 (inactive) | 0.918 | 1.32 (inactive) | -0.595 (inactive) | 1.6 (inactive) | -2.48 (inactive) | 1.19 | -2.6 (inactive) | -1.1 (inactive) | -4.63
10 | CN(C)CCCCNC(=O)[C@H]1C[C@H]2C(=O)N[C@@H](Cc3ccccc3)C(=O)N2[C@H]1c1ccc(O)cc1 | 1.22 (inactive) | 0.0161 | -0.0717 (inactive) | -0.63 (inactive) | 0.347 (inactive) | -0.512 (inactive) | 0.403 | -1.35 (inactive) | -1.66 (inactive) | -3.92
11 | O=C(CS)NCCCCCCNC(=O)[C@@H]1C[C@@H]2C(=O)N3CCC[C@H]3C(=O)N2[C@@H]1c1ccc(O)cc1 | 0.113 (inactive) | -0.55 | 4.95 (inactive) | 0.471 (inactive) | 2.2 (inactive) | 0.252 (inactive) | -0.574 | 0.489 (inactive) | -1.38 (inactive) | -0.141
12 | COc1ccc(CCN2C(=O)[C@@]3(Cc4ccccc42)c2ccccc2C(=O)N(Cc2ccccc2Cl)[C@H]3c2ccc(CO)cc2)cc1 | 0.641 (inactive) | 0.0844 | 2.59 (inactive) | 0.346 (inactive) | 0.679 (inactive) | 0.425 (inactive) | 0.306 | 1.3 (inactive) | -1.49 (inactive) | 1.28
13 | CCCCC=C[C@@H](NC(=O)c1cccs1)c1ccccc1 | -1.05 (inactive) | 0.762 | 4.38 (inactive) | 0.669 (inactive) | 0.66 (inactive) | 1.38 (inactive) | 0.221 | -0.99 (inactive) | -0.568 (inactive) | 1.18
